An excerpt weighted towards active compounds, which were near 2.3% of everything screened.
GFP derepression: derepresses silenced GFP locus in mouse C127i cells. mouse C127i GFP locus derepression, cytometry, 30 h. Potency, µM (top dose mostly 46.1 µM), for the others: at the top dose GFP derepression (activation). 0.09% of 68,000 active. AID 597; further: % of control where 0% means no effect
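Locus derepression in mouse mammary C127i cells whose integrated CMV-GFP reporter is normally silent; GFP expression after 30 h compound treatment was quantified by counting fluorescent cells.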
Ub-GFP proteasome: inhibits proteasome, raising ubiquitin-GFP reporter fluorescence. Potency, µM (highest dose often 45.9 µM), for inactives: at the top dose activation (GFP accumulation), usual class: activators. 67,000 tested, under 10 active. AID 526. Ubiquitin-GFP reporter cells, proteasome inhibition, GFP fluorescence; response scale: untreated = 0%, 10 µM MG-132 = 100%; active means well fitted activation curve with a large enough effect, not every such curve was filed as active; inconclusive means small, poorly fitted or top-dose-only effect, or another doubt; inactive means no such curve, though single readings can be large or run the other way; further: potency means the concentration at half of the fitted maximal effect
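U2OS cells stably expressing ubiquitin(G76V)-GFP, seeded overnight in 0.5% FBS medium, were exposed to compounds (qHTS, 46 uM to 2.9 nM) for 4 hr at 37 °C. GFP-positive cells were counted by laser cytometry (488 ex/515 em), normalized between basal and 10 uM MG-132.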
15-hLO-2 inh: 15-hLO-2 (ALOX15B) enzyme inhibition; AID 881; Potency, µM (titrated, usually from 57.1 µM), for the others: at the top dose activity change, negative = inhibition, most hits filed as inhibitors; 0.56% of 110,000 active; purified 15hLO-2, xylenol orange hydroperoxide absorbance; further: potency means the concentration at half of the fitted maximal effect; on the % scale 0 is the no-effect control and ±100 the full control effect; nearly all actives have a fitted effect of over 60% in size
Target sequence (O15296 whole entry, looked up): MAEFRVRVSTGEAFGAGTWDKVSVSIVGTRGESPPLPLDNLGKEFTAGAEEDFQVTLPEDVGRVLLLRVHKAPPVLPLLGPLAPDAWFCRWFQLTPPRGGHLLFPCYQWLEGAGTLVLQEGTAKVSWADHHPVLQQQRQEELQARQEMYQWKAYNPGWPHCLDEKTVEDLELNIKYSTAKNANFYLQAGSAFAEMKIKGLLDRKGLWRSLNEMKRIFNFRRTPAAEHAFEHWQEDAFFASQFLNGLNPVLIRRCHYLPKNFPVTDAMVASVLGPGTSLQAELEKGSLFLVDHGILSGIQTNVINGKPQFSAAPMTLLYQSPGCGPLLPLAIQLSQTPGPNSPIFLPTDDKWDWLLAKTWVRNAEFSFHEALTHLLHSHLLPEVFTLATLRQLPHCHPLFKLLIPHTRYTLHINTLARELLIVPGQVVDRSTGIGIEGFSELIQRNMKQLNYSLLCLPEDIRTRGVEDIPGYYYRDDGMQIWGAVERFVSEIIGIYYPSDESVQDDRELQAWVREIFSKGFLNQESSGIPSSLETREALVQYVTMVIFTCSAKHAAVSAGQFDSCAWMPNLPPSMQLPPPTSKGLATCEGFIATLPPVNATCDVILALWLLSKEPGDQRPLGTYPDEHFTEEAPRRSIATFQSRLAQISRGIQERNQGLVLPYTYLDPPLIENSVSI
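Purified human 15hLO-2 (50 nM final) preincubated with compounds 15 min at room temperature in 25 mM Hepes pH 7.5, 0.01% Triton X-100, then 45 uM arachidonic acid added for 90 min; hydroperoxide detected via ferrous/xylenol orange, 573/405 nm absorbance ratio.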
HBB splicing: modulators of hemoglobin beta chain splicing; 0.06% of 65,000 active; AID 925; Potency, µM (titrated, usually from 46.1 µM), without a hit: top-dose activation, most hits filed as activators; HBB splicing reporter cell assay, activation; EGFP reporter with mutant IVS2-654 intron; response scale: normalised to 500 nM splice-correcting PNA; further: potency means the concentration at half of the fitted maximal effect; 0% is about no effect
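HeLa cells stably expressing EGFP interrupted by mutant beta-globin intron 2 (IVS2-654), 500/well in 2% FCS. Treated with compound for 2 days at 37C. Splicing correction scored as total well GFP intensity (488 nm excitation, 500-520 nm emission); 500 nM antisense PNA served as control.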
ALOX15 inhib: blocks human 15-lipoxygenase activity; purified 15hLO-1, xylenol orange hydroperoxide absorbance; Potency, µM (doses to about 57.1 µM), inactives show at the top dose activity change, negative = inhibition, actives largely listed as inhibitors; 1.4% of 74,000 active; AID 887; further: potency means the concentration at half of the fitted maximal effect; on the % scale 0 is the no-effect control and ±100 the full control effect; nearly all actives have a fitted effect of over 55% in size
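Purified human 15hLO-1 (40 nM) in 25 mM Hepes pH 7.5, 0.01% Triton X-100, preincubated 15 min RT with compound, then 50 uM arachidonic acid for 6 min. Hydroperoxide read by ferrous/xylenol orange, 30 min; 573/405 nm absorbance ratio gave progress.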
Tau filament bind: binders of human tau filaments; P10636; Potency, µM (highest dose often 57.1 µM), for the others: top-dose activity change, negative = inhibition; AID 596; recombinant tau filaments, thioflavin S fluorescence, 15 h; filaments grown with octadecylsulfate alongside compound; 2% of 71,000 active;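 further: potency means the concentration at half of the fitted maximal effect; on the % scale 0 is the no-effect control and ±100 the full control effect; actives lower thioflavin S fluorescence by blocking filaments or displacing dye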
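Recombinant tau protein (human, 1 uM final) plus 30 uM ODS in HEPES pH 7.4 with NaCl, DTT and thioflavine S. Compound present from the start; fluorescence at 510 nm after 15 h, 37 C.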
Numbers without * were called inactive; i = inactive; ? = inconclusive; . = no result given; ! = a repeat was not active; [ ] = another dose, or the depositor's remark. Unless noted, the call rests on the fitted dose curve; in most records, active means well fitted curve in the direction sought with a large enough effect; inconclusive means small, poorly fitted or top-dose-only effect, or another doubt; inactive means no such curve, though single readings can be large; an effect the other way counts as inactive or inconclusive.

SMILES	GFP derepression	Ub-GFP proteasome	15-hLO-2 inh	HBB splicing	ALOX15 inhib	Tau filament bind
C=C(C)CN(CC#N)CC(=C)C	-2.3%[9.22 µM]	-6.5%[9.17 µM]	-5.4%[11.4 µM]	1.3%[9.22 µM]	6.2%[11.4 µM]	14.2%[11.4 µM]
Cc1n[nH]c(C)c1N1C(=O)c2cccc3c(N4CCCCCC4)ccc(c23)C1=O	2.3%	-8.1%	4.0%	15.8µM*	?	i
OCCCNCc1ccncc1	2.3%[9.22 µM]	-5.3%[9.17 µM]	-3.0%[11.4 µM]	-0.8%[9.22 µM]	-4.4%[11.4 µM]	6.4%[11.4 µM]
Cc1ccc(NC(=O)CCNS(=O)(=O)c2cccc3nonc23)cc1	3.6%	8.1%	-1.5%	0.1%	-1.5%	-3.0%
Cc1cc(Nc2ccccc2)nc(-c2ccccc2O)n1	0.6%	-1.3%	19.0%	-1.1%	-20.1%	32.4%
CN1CCN(c2ncc3nc(-c4cc(F)cc(F)c4)c(=O)n(CCC#N)c3n2)CC1	2.4%[9.22 µM]	-1.1%	20µM*	-0.1%	48.8%	-25.5%
Cc1nc2nc(-c3ccco3)[nH]n2c(=O)c1Cc1ccccc1	0.0%	1.9%	12.1%[2.29 µM]	-2.0%	15.8µM*	90.8%
Cc1ccc(C(=O)NC(=S)Nc2ccccc2C(F)(F)F)cc1C	.	.	25.1µM*	.	.	.
CC(CC(=O)O)(CC(=O)O)c1ccccc1	4.6%[9.22 µM]	-0.6%[9.17 µM]	-6.0%[11.4 µM]	4.5%[9.22 µM]	-4.9%[11.4 µM]	1.2%[11.4 µM]
COCCn1c(=O)c(-c2cc(F)cc(F)c2)nc2cnc(Nc3cccc(OC)c3)nc21	5.4%[9.22 µM]	2.0%	-6.1%	?	0.5%	409.3%
CCC(=O)Nc1cc(OC)c(NC(=O)c2ccccc2)cc1OC	-1.7%	-3.8%	-2.9%	-0.9%	-2.2%	12.6µM*
COc1ccc(-n2c(=O)c(-c3cccs3)nc3cnc(Nc4cccc(OC)c4)nc32)cc1	3.16µM*	?	-16.7%	10µM*	-9.9%	i
CCc1c(C)sc(NC(=O)c2cc(C)no2)c1C#N	-3.4%	11.8%	-9.7%	-1.6%	-4.8%	-6.1%
COc1ccc2oc(=O)c(C(=O)N3CCN(c4ccccc4C)CC3)cc2c1	-2.2%	-4.2%	-11.5%	-1.1%	-2.9%	15.8µM*
COc1cc(NC(=O)c2ccccc2)cc(OC)c1	-2.6%	-4.0%	-2.3%	-0.9%	-4.3%	10µM*
Cc1ccc(-n2nc(C)c3c2OC(N)=C(C#N)C3c2ccoc2)cc1 (centres undefined)	1.0%	-1.1%	-10.4%	.	-16.6%	31.6µM*
CCCCCCNC(=O)Nc1ccc(S(=O)(=O)Nc2ccc(CCNC[C@H](O)COc3ccc(O)cc3)cc2)cc1	.	.	-5.3%	-0.6%	7.94µM*	.
Cc1nc(N=Nc2cc(S(=O)(=O)O)c3cc([N+](=O)[O-])cc(S(=O)(=O)O)c3c2)c(COP(=O)(O)O)c(C=O)c1O	-1.4%	1.8%	1.1%	1.1%	10µM*!	?
CCOc1ccc2c(c1)C(C)=CC(C)(C)N2	6.8%[20.6 µM]	-6.2%[20.5 µM]	12.6µM*	0.7%	25.1µM*	-7.4%
CCOC(=O)N1CCC(NC(=O)c2cccc3c2C(=O)N(c2ccc(OC)cc2)C3)CC1	-1.6%	8.8%	-12.2%	0.2%	?	26.3%
C[C@@H]1C(=O)O[C@H]2[C@@H](O)[C@@]34[C@H]5C[C@H](C(C)(C)C)[C@@]36[C@H](OC(=O)[C@@H]6O)O[C@@]4(C(=O)O5)[C@@]12O	0.0%[9.22 µM]	3.9%	.	.	.	?
C[C@H](NC(=O)c1ccc(Cl)c(Cl)c1)c1ccc(-c2ccccc2)cc1	2.3%[9.22 µM]	-4.6%[9.17 µM]	-1.1%[11.4 µM]	4.6%[9.22 µM]	0.2%[11.4 µM]	-7.8%[11.4 µM]
Cc1cc(C)n(-c2nncc(-c3ccccc3)n2)n1	0.0%	15.4%	3.3%	-0.7%[9.22 µM]	-3.4%	15.8µM*
CCNc1cc2n(c(=O)n1)CCc1cc(OC)c(OC)cc1-2	3.8%	-4.4%	-2.3%	1.2%[57.5 µM]	6.2%	12.6%
N[C@@H](CSCc1ccc(I)cc1)C(=O)O	3.4%[9.22 µM]	-3.1%[9.17 µM]	-3.0%[11.4 µM]	3.3%[9.22 µM]	8.4%[11.4 µM]	6.5%[11.4 µM]
SMILES	GFP derepression	Ub-GFP proteasome	15-hLO-2 inh	HBB splicing	ALOX15 inhib	Tau filament bind
CN1CCN(C(=O)CSc2nc(-c3cccs3)cc(-c3cccs3)c2C#N)CC1	0.0%	-3.3%	20.8%	1.9%	15.8µM*	7.94µM*
COc1cc2c(cc1OC)-c1cc(NCc3ccccn3)nc(=O)n1CC2	0.0%	.	-13.5%	-0.4%[0.369 µM]	12.6µM*	-5.3%
C=CCNC(=O)C(C#N)c1nc2ccccc2nc1N1CCN(Cc2ccccc2)CC1 (centres undefined)	23.1%	9.0%	19.6%	4.0%	-7.8%	73.1%
O=C(NCCSc1c[nH]c2ccccc12)c1ccc(Br)o1	.	6.7%	.	-0.1%	25.1µM*	0.8%
N#Cc1c(NC(=O)CSc2nnc(-c3ccco3)n2-c2ccccc2)sc2c1CCC2	.	.	-12.4%	.	.	.
COc1ccc(C(=O)c2c(C(F)(F)F)oc3c2C(=O)c2ccccc2C3=O)cc1	.	.	-14.2%	.	.	.
COC(=O)c1cc(NC2c3ccccc3C(=O)N2Cc2ccco2)cc(C(=O)OC)c1 (centres undefined)	.	.	-7.7%	.	.	.
Cc1ccc(C)n1-c1ccc(N2CCOCC2)cc1	1.8%	0.0%	-28.8%	8.9%	2.51µM*	25.1µM*
CC(N=Cc1cccc(O)c1O)c1ccccc1 (centres undefined)	2.5%	15.1%	?	2.2%	12.6µM*	12.6µM*
COc1ccc(Oc2ncc3nc(-c4ccc(OC)cc4)c(=O)n(C4CC4)c3n2)cc1	5.4%[9.22 µM]	12.9%	-6.1%	-0.3%	-4.5%	15.1%
COc1cc(O)c2c(O)c3c(c4c2c1[C@@]1(C4)C(C)=CCCC1(C)C)[C@H](O)[C@@]1(O)CC(=O)C(C(N)=O)=C(O)[C@]1(O)C3=O	-4.4%[9.22 µM]	-3.8%[9.17 µM]	?	2.7%[9.22 µM]	?	87.7%[11.4 µM]

Screening data (PubChem)
